Assay results from the supplement of paper PMC10037445.
Over roughly 2,900 compounds, “NF-kB SEAP reporter activity, fold change vs agonist alone” has its median near 0.99; the highest 2% begin near 2.6. The list comes from a sample in which the highest values are over-represented; it also holds similar structures and randomly drawn compounds.

Experiments:
RAW-Dual [1] = test: NF-kB SEAP reporter activity, fold change vs agonist alone; cytotoxicity flag (confluency mask): not cytotoxic; higher = enhanced NF-kB activity
Method in brief: (§1)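 After 50 nL of library stock was delivered by pin tool to RAW-Dual macrophages (50,000 cells/well, DMEM, 384-well plates), a PRR agonist was added 1 h later and the plates were kept at 37 °C, 5% CO2. Twenty hours later, IRF was read from supernatant by QuantiLuc luminescence and NF-κB by QuantiBlue absorbance at 620 nm. Reporter activity is stated as fold change over agonist-alone wells. Wells with IncuCyte confluency under 70% of agonist controls in both mask sets were counted as cytotoxic.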

RAW-Dual [2] = test: NF-kB SEAP reporter activity, fold change vs agonist alone; higher = enhanced NF-kB activity
Method in brief: as §1

RAW-Dual [3] = test: NF-kB SEAP reporter activity, fold change vs agonist alone; cytotoxicity flag (confluency mask): cytotoxic (confluency <70% of control); higher = enhanced NF-kB activity
Method in brief: as §1

[4] = agonist: ODN 1826 (TLR9) 0.5 ug/mL
[5] = agonist: Pam2CSK4 (TLR2/6) 0.1 ug/mL
[6] = agonist: Pam3CSK4 (TLR2/1) 0.1 ug/mL
[7] = library stock concentration (final ~1000-fold dilution): 10 mM, cytotoxicity flag (confluency mask): not cytotoxic, agonist: Imiquimod (TLR7) […]
[8] = library stock concentration (final ~1000-fold dilution): 10 mM, cytotoxicity flag (confluency mask): not cytotoxic, agonist: MPLA (TLR4) […]

For CC1CNC(=O)c2cnn3ccc(nc23)NC(C)c2cc(F)ccc2O1 (stereo not given) (library stock concentration (final ~1000-fold dilution): 10 mM), the “NF-kB SEAP reporter activity” value (RAW-Dual [1]; agonist: LPS (TLR4) 0.1 ug/mL) was 1.58, the “NF-kB SEAP reporter activity” value (RAW-Dual [1]; [4]) was 0.9 and the “NF-kB SEAP reporter activity” value (RAW-Dual [1]; [5]) was 0.5. For the same compound, the “NF-kB SEAP reporter activity” value (RAW-Dual [1]; [6]) was 0.422.
In the case of CC1CNC(=O)c2cnn3ccc(nc23)NC(C)c2cc(F)ccc2O1 (stereo not given), the “NF-kB SEAP reporter activity” value (RAW-Dual [2]; [7]) is reported as 0.753 and the “NF-kB SEAP reporter activity” value (RAW-Dual [2]; [8]) is reported as 0.916.
In the case of N#CCNC(=O)c1ccc(-c2ccnc(Nc3ccc(N4CCOCC4)cc3)n2)cc1 (library stock concentration (final ~1000-fold dilution): 10 mM), the “NF-kB SEAP reporter activity” value (RAW-Dual [1]; agonist: LPS (TLR4) 0.1 ug/mL) is reported as 0.233, the “NF-kB SEAP reporter activity” value (RAW-Dual [1]; [4]) is reported as 1.01 and the “NF-kB SEAP reporter activity” value (RAW-Dual [1]; [5]) is reported as 0.233. For the same compound, the “NF-kB SEAP reporter activity” value (RAW-Dual [1]; [6]) was 1.08.
For N#Cc1cc(-c2ccnc(Nc3ccc(N4CCOCC4)cc3)n2)ccc1OC1CCOCC1 (library stock concentration (final ~1000-fold dilution): 10 mM), the “NF-kB SEAP reporter activity” value (RAW-Dual [1]; agonist: LPS (TLR4) 0.1 ug/mL) was 0.526, the “NF-kB SEAP reporter activity” value (RAW-Dual [1]; [4]) was 1.39 and the “NF-kB SEAP reporter activity” value (RAW-Dual [1]; [5]) was 0.463. The “NF-kB SEAP reporter activity” value (RAW-Dual [1]; [6]) was 3.66.
In the case of N#Cc1cc(-c2ccnc(Nc3ccc(N4CCOCC4)cc3)n2)ccc1OC1CCOCC1, the “NF-kB SEAP reporter activity” value (RAW-Dual [2]; [7]) is reported as 1.85 and the “NF-kB SEAP reporter activity” value (RAW-Dual [2]; [8]) is reported as 2.02.
With O=C(Nc1ccc(-c2ccnc(Nc3ccc(N4CCOCC4)cc3)n2)cc1)C1CCCN1 (stereo not given) (library stock concentration (final ~1000-fold dilution): 10 mM) the “NF-kB SEAP reporter activity” value (RAW-Dual [1]; agonist: LPS (TLR4) 0.1 ug/mL) was 1.86, the “NF-kB SEAP reporter activity” value (RAW-Dual [1]; [4]) was 0.272 and the “NF-kB SEAP reporter activity” value (RAW-Dual [1]; [5]) was 1.05. For the same compound, the “NF-kB SEAP reporter activity” value (RAW-Dual [1]; [6]) was 1.67.
With O=C(Nc1ccc(-c2ccnc(Nc3ccc(N4CCOCC4)cc3)n2)cc1)C1CCCN1 (stereo not given) the “NF-kB SEAP reporter activity” value (RAW-Dual [2]; [7]) was 1.6 and the “NF-kB SEAP reporter activity” value (RAW-Dual [2]; [8]) was 2.46.
For N#CCNC(=O)c1ccc(-c2ccnc(Nc3ccc(N4CCOCC4)cc3)n2)cc1, the “NF-kB SEAP reporter activity” value (RAW-Dual [2]; [7]) was 1.02 and the “NF-kB SEAP reporter activity” value (RAW-Dual [2]; [8]) was 0.925.
With CN1CCN(CC(=O)N2c3ccccc3C(=O)Nc3cccnc32)CC1.Cl.Cl the “NF-kB SEAP reporter activity” value (RAW-Dual [2]; library stock concentration (final ~1000-fold dilution): 10 mM water, cytotoxicity flag (confluency mask): not cytotoxic, agonist: Imiquimod (TLR7) […]) was 0.949 and the “NF-kB SEAP reporter activity” value (RAW-Dual [2]; library stock concentration (final ~1000-fold dilution): 10 mM water, cytotoxicity flag (confluency mask): not cytotoxic, agonist: MPLA (TLR4) […]) was 1.01.
CN1CCN(CC(=O)N2c3ccccc3C(=O)Nc3cccnc32)CC1.Cl.Cl (library stock concentration (final ~1000-fold dilution): 10 mM water) was tested, and the “NF-kB SEAP reporter activity” value (RAW-Dual [1]; agonist: LPS (TLR4) 0.1 ug/mL) was 1.25, the “NF-kB SEAP reporter activity” value (RAW-Dual [1]; [4]) was 1.15 and the “NF-kB SEAP reporter activity” value (RAW-Dual [1]; [5]) was 1.16. The “NF-kB SEAP reporter activity” value (RAW-Dual [1]; [6]) was 1.06.
Cl.O=S(=O)(c1cccc2c(I)cccc12)N1CCCNCC1 was tested, and the “NF-kB SEAP reporter activity” value (RAW-Dual [2]; [7]) was 0.797 and the “NF-kB SEAP reporter activity” value (RAW-Dual [2]; [8]) was 1.12.
Cl.O=S(=O)(c1cccc2c(I)cccc12)N1CCCNCC1 (library stock concentration (final ~1000-fold dilution): 10 mM) was tested, and the “NF-kB SEAP reporter activity” value (RAW-Dual [1]; agonist: LPS (TLR4) 0.1 ug/mL) was 0.746, the “NF-kB SEAP reporter activity” value (RAW-Dual [1]; [4]) was 0.722 and the “NF-kB SEAP reporter activity” value (RAW-Dual [1]; [5]) was 0.626. The “NF-kB SEAP reporter activity” value (RAW-Dual [1]; [6]) was 0.568.
In the case of CONC(=O)Nc1ccc(-c2sc3c(c2CN(C)C)c(=O)n(-c2ccc(OC)nn2)c(=O)n3Cc2c(F)cccc2F)cc1, the “NF-kB SEAP reporter activity” value (RAW-Dual [2]; library stock concentration (final ~1000-fold dilution): 10 mM, cytotoxicity flag (confluency mask): cytotoxic (confluency <70% of control), agonist: Imiquimod (TLR7) […]) is reported as 2.02 and the “NF-kB SEAP reporter activity” value (RAW-Dual [2]; library stock concentration (final ~1000-fold dilution): 10 mM, cytotoxicity flag (confluency mask): cytotoxic (confluency <70% of control), agonist: MPLA (TLR4) […]) is reported as 2.5.
CONC(=O)Nc1ccc(-c2sc3c(c2CN(C)C)c(=O)n(-c2ccc(OC)nn2)c(=O)n3Cc2c(F)cccc2F)cc1 (library stock concentration (final ~1000-fold dilution): 10 mM) was tested, and the “NF-kB SEAP reporter activity” value (RAW-Dual [3]; agonist: LPS (TLR4) 0.1 ug/mL) was 3.39, the “NF-kB SEAP reporter activity” value (RAW-Dual [3]; [4]) was 0.26 and the “NF-kB SEAP reporter activity” value (RAW-Dual [3]; [5]) was 1.01. The “NF-kB SEAP reporter activity” value (RAW-Dual [3]; [6]) was 1.88.
In the case of CC(C)CCNC(=O)C(CC(C)C)NC(=O)C1OC1C(=O)O (stereo not given), the “NF-kB SEAP reporter activity” value (RAW-Dual [2]; [7]) is reported as 0.94 and the “NF-kB SEAP reporter activity” value (RAW-Dual [2]; [8]) is reported as 1.17.
For CC(C)CCNC(=O)C(CC(C)C)NC(=O)C1OC1C(=O)O (stereo not given) (library stock concentration (final ~1000-fold dilution): 10 mM), the “NF-kB SEAP reporter activity” value (RAW-Dual [1]; agonist: LPS (TLR4) 0.1 ug/mL) was 1.03, the “NF-kB SEAP reporter activity” value (RAW-Dual [1]; [4]) was 1.02 and the “NF-kB SEAP reporter activity” value (RAW-Dual [1]; [5]) was 1. For the same compound, the “NF-kB SEAP reporter activity” value (RAW-Dual [1]; [6]) was 1.19.
In the case of Br.NC(=O)C(c1ccccc1)(c1ccccc1)C1CCN(CCc2ccc3c(c2)CCO3)C1 (stereo not given), the “NF-kB SEAP reporter activity” value (RAW-Dual [2]; [7]) is reported as 1.02 and the “NF-kB SEAP reporter activity” value (RAW-Dual [2]; [8]) is reported as 0.984.
